The supplement of paper PMC11417369
± gives the standard deviation of the averaged measurements. Over roughly 25,000 sequences, “ln(normalized median fluorescence intensity)” has its median near 8.9; the highest 2% begin near 10. Many of the other results were omitted from the sample, so the highest values are more common in it than they were.

system: PfAP2-LT AP2 domain (GST-tagged); assay: gcPBM binding intensity (ln(normalized median fluorescence intensity)); higher = stronger DNA binding
Summary of the method: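 Using an Agilent 4 × 180k array, primer-extended double-stranded 36-bp intergenic genomic probes and negative controls were exposed for 1 h to GST-fused P. falciparum DNA-binding domains expressed in E. coli. Binding was carried out in 1× PBS with 1% milk, 0.2 mg/ml BSA, 0.5% salmon testes DNA and 0.03% Triton X-100, and protein was detected with Alexa488 anti-GST antibody and a 488 nm scan. Binding intensity is the highest Masliner-normalised natural-log median intensity across replicate spots of either probe orientation.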

Sequence | gcPBM binding intensity (ln)
ATTTTTTTTTTTACAGTGGAACCATATTTGCTCATT [CACACA_negctrl_site940] | 8.82 ± 0.51
TAACAAAAAGCACTTAGTACATATATATATATATAT [XGTACX_site1099] | 9.88 ± 0.44
TTATAATAAAATGAATATATATAATTTAAAATATTT [CACACA_negctrl_site1651] | 8.27 ± 0.54
AAAAAAATATATAAATGTACATATTGTTTAATTAAT [XGTACX_site3794] | 8.7 ± 0.45
ATTAAAAAAATTAAAAGTACACATATTTCAATGATA [XGTACX_site5606] | 8.43 ± 0.41
ATAGTATACGGACACACACACACACCGATATATATA [CACACA_site5032] | 10.3 ± 0.38
GGTATACGCAAGTATACACACATATATATATATATA [CACACA_site3240] | 10.01 ± 0.042
ATACTTATGATAAATACACACTTGAAATTAAGGATT [CACACA_site4772] | 8.85 ± 0.37
TAATTTTTCCAACTTTGTACAGATATATTAATAAAA [XGTACX_site7856] | 8.13 ± 0.35
AAAAAAAAAAAAAACACACACACACCCAAATACATA [CACACA_site708] | 9.99 ± 0.24
TACACAAACAGACACACACACACACGCGCACAAAAA [CACACA_site7192] | 10.06 ± 0.042
CACATACAGACATACACACATACACATATACGCATA [CACACA_site1745] | 9.61 ± 0.36
GATACCTATAGACACACACACATACCTATATACATA [CACACA_site7586] | 9.66 ± 0.47
CAAGGAACCAGACACACACACATAAATGTATATATA [CACACA_site752] | 9.62 ± 0.47
AGGAGGAACAAACAAAACAATAAAAATTATAATAAA [GTGCAC_negctrl_site206] | 8.78 ± 0.64
GTAGAGAAAAAAATGTGGACACAAAAAATAAAAAGG [XGTACX_site4058] | 8.96 ± 0.45
TTTTTTAAAATATGGACACACATATATATATCTGTA [CACACA_site5535] | 8.88 ± 0.38
CATACACAGAAACACACACACATATATACATATATA [CACACA_site1094] | 9.98 ± 0.24
ATAAATATTAAAAGTACACACAGATACACTAATTAT [CACACA_site1808] | 9.16 ± 0.36
TACAAAAGTTAAACATGTACTTAATTATATGTTTTT [XGTACX_site2852] | 8.57 ± 0.44
TAAATATAAACACAAACACACACATATATATATATA [CACACA_site7978] | 10.04 ± 0.035
AAAAAAAACACGCGCACACACACACCCACCCACCGA [CACACA_site2206] | 10.32 ± 0.078
ACATAATAAAAAAAACGTACAAATAGGTTTTTCATA [XGTACX_site6645] | 8.85 ± 0.57

Sequence | gcPBM binding intensity (ln)
CTGTTTTTGTTTTAAAGTACATTGTTCAATATACAT [XGTACX_site5288] | 8.82 ± 0.43
CCCCCCGTGTTATATACACACATAATCAAATAAAAT [CACACA_site4111] | 11.1 ± 0.44
AAAAAAAAAATATATATATATATATATATATATATA [GTGCAC_negctrl_site467] | 10.1 ± 0.2
ATAAAACAAAAACACACACACATACACAAAAAAAAA [CACACA_site3848] | 10.1 ± 0.3
AAAACATAACATTGTTGTACTACTAATAAAATAAGT [XGTACX_site6149] | 8.8 ± 0.52
TATATATAATATTTTTCACACACCATTTCCTTAAAC [CACACA_site1341] | 9.04 ± 0.29
CACGCACGCAGACACACACACACACGCACATATATA [CACACA_site6303] | 10.2 ± 0.38
TTACACAAGGATAAAAACATATGTATGATTATATAT [CACACA_negctrl_site654] | 8.89 ± 0.47
CACGCACGCACATACACACACATACACATATAAATA [CACACA_site6907] | 9.72 ± 0.45
GTATGTATGTATGTATGTACGTATGTATGTATATAT [XGTACX_site3369] | 9.2 ± 0.36
GAGAAATGGAGACACACACACATATTATATATATAT [CACACA_site1532] | 9.85 ± 0.15
TATAATATAAGGATCACACACAAACAGACATATATA [CACACA_site557] | 9.49 ± 0.37
AATATAAATAAACACACACACATATATATATATATT [CACACA_site2906] | 9.79 ± 0.21
TATATATATATATATATATATATATATATATGTTGT [TGCATGCA_negctrl_site24] | 10.24 ± 0.085
TATATTAAGAAACACACACACATATATATATATATA [CACACA_site1609] | 9.82 ± 0.23
AAAATAAGAAAACAAATGCACACCATTTATATAGAT [CACACA_site1055] | 9.03 ± 0.39
TTACAAAAAAATAATTGTACATACAATTTCTGTTAT [XGTACX_site877] | 8.71 ± 0.45
CGTTTATTAAACTTGACACACACACCCCCACATATA [CACACA_site8151] | 9.975 ± 0.064
CATATACACCAACACACACACACACCCACAAAAAAA [CACACA_site496] | 10.1 ± 0.27
ACCCATATAATATATACACACATATATATATATATA [CACACA_site4731] | 9.855 ± 0.035
AAGAAGCATAAATGTACACACATATTTATATATTAA [CACACA_site1332] | 9.01 ± 0.43
AATATAAATAATGTTAAACACACATACCGATATATA [CACACA_site8869] | 9.02 ± 0.45
CATATACGCAAACACACACACATATATATATATATA [CACACA_site501] | 10.3 ± 0.27

Sequence | gcPBM binding intensity (ln)
CGTGGGAGCAGACACACACACACACCCATATATATA [CACACA_site334] | 9.99 ± 0.5
TACATATAAAAGTACACACACACACCCATATATATA [CACACA_site941] | 10.1 ± 0.3
ATATTCTTTTTATGTGGTACTAATTTTTTTTTTTTA [XGTACX_site3791] | 8.66 ± 0.57
AAAAAAATTAATATGTCAGCACATATATACATACAT [GTGCAC_negctrl_site110] | 8.88 ± 0.41
AACGCACGAGGACACACACACATATTTATATTTATA [CACACA_site6608] | 9.82 ± 0.41
ATTCTACACCCACATACACACATATATATATATATA [CACACA_site3426] | 10 ± 0.085
ATATAAAGAAAAGGAACACACAAATATATATATATA [CACACA_site463] | 9.56 ± 0.25
CATACACCCAGACACACACACATATATATATATATA [CACACA_site634] | 10.3 ± 0.17
AAAGGATATAGACACACACACACATATATATATATA [CACACA_site2200] | 10.3 ± 0.32
CATACAGATATATATACACACATACAGATAAATACA [CACACA_site4592] | 9.3 ± 0.28
ATTAATTATATATATACACACACATACACCCAAATA [CACACA_site9126] | 9.66 ± 0.23
TTTTTAATCATAATATGTACATATAAAAATGGTTTG [XGTACX_site3996] | 8.54 ± 0.41
TATATATATATACCAACACACATACATATATATATA [CACACA_site8530] | 9.38 ± 0.14
TATAGATACATATACACACACACACCCACATATATA [CACACA_site3436] | 9.94 ± 0.11
ACTTGACACGGACACACACACATATATAAAAAAAAA [CACACA_site4576] | 9.53 ± 0.51
TTAGTTATTAAAAAAAGTACATAAGTAGATATCATC [XGTACX_site8712] | 8.7 ± 0.45
ATAAAGCCATACAATACACACATTTTACATGGCTGT [CACACA_site5756] | 9.26 ± 0.42
TTTTTCTAATTATGCACACATATCAAAATATTCAAT [CACACA_site2749] | 8.79 ± 0.46
ACACATAAATGTATATATATATAAATATATGTATGT [CACACA_negctrl_site1532] | 9.12 ± 0.33
ATAATATAAATATGCACACAAATTATTACCCAAAAA [CACACA_site2524] | 9.03 ± 0.41
CACATACCCATACAAACACACATTATATATATATAT [CACACA_site4965] | 9.56 ± 0.33
ATTCATTCATATGTTACACACACACCCACCCATAAA [CACACA_site9066] | 9.71 ± 0.23
TGTATGTCTTTATTTTGTACACAATATAAAAAATTA [XGTACX_site5441] | 8.51 ± 0.38

Sequence | gcPBM binding intensity (ln)
ATATGTTAAATTATTCGTACGTAAAAAAAAATGGAT [XGTACX_site3465] | 8.81 ± 0.37
AAAAAAAAAAGACACACACACATAGACCTCCAATAG [CACACA_site7646] | 9.79 ± 0.25
TATAAAAATTAATATTGTACGTTTTATGAAAATAAA [XGTACX_site8237] | 8.21 ± 0.47
TATATTGCCCTTCACACACACACATATATATATATA [CACACA_site2492] | 10 ± 0.13
AAGGATATAACATACACACACACACGGATATAAATA [CACACA_site7867] | 10.2 ± 0.37
ATGTAATATTTACAACGTACAAATTATAAACATATT [XGTACX_site603] | 8.88 ± 0.35
TATCTCATAGTATACACACACACACGCGCACATATA [CACACA_site6917] | 10.1 ± 0.3
ACCTATTTCAAACACACACACACACTAACAAACATA [CACACA_site8233] | 10 ± 0.13
CTTATATGAAGCCTCTTTATTCATAAATAAGAATAA [TGCATGCA_negctrl_site120] | 8.21 ± 0.38
GTTTTGTACATATTCTCACACATATAAAAATACCCA [CACACA_site4446] | 8.77 ± 0.42
TTTTTTATGATTAACACACACACAAAAAAAAAAAAA [CACACA_site4130] | 9.03 ± 0.32
CTTACCAAAAAACACACACACACAAAATATATAAAT [CACACA_site1870] | 10.1 ± 0.24
GTAAATTATATAACAAATAAAAATGTACATATATAT [CACACA_negctrl_site408] | 8.88 ± 0.46
AAGAAAAGAAACAAAAAAAAAAAGAAATAAAAGGAA [TGCATGCA_negctrl_site171] | 8.61 ± 0.62
ATAAAATCTTAATCAACAAACAAACAAAAAAAAAAT [CACACA_negctrl_site1161] | 8.77 ± 0.48
AATGAAAAGGAACATACACACCCCATATAAATATAT [CACACA_site7588] | 9.62 ± 0.13
TAAAATTTATAAACTACACACATATATATAGTAATA [CACACA_site3728] | 8.8 ± 0.42
ATTCTATTATAATACACACCCAAATATTAAAAAGAT [CACACA_site2960] | 8.99 ± 0.4
TATAATGGTTCTGGTGTGCACCATGACAGAATCAAG | 8.82 ± 0.38
CATATAAATAAATACACACACACACGCCTTATAATT [CACACA_site7830] | 10.19 ± 0.078
